According to PubChem BioAssay AID687014 (The Scripps Research Institute Molecular Screening Center, 2013):
Out of some 370,000 compounds screened, about 6,800 (1.8%) were called active. The list comes from a sample in which actives are over-represented; it also holds similar structures and randomly drawn compounds. A number with no mark means an inactive call.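 The calls were made as follows: active = activation above a cutoff set at the mean of all screened compounds plus 3 SD (cut at about 10% in these data); inactive = the rest.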

Test system: Nuclear hormone receptor DAF-12 (Heterodera glycines), GAL4 fusion
Assay: H. glycines DAF-12 receptor agonists, primary screen, cell-based, luminescence, HEK293, GAL4 fusion, UAS-luciferase (AID 687014);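 also: 0% = DMSO wells and 100% = sodium butyrate wells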
Settings: HEK293 GAL4-hgDAF12 UAS-luciferase reporter, agonist luminescence; at 6.8 µM; hits give high values; normalized to butyrate control

Compound | activation
CC(=O)N1Cc2cc(C(=O)NCc3cccc(F)c3)nc(-c3cccc(C4=CCCC4)c3)c2[C@H]1CCO | -1.83%
CC(C)C[C@@H](NC(=O)[C@H]1CCCN1C(=O)Cc1ccccc1)C(N)=O | 1.33%
Cc1cc(NC(=O)C(C)N2C(=O)c3ccccc3S2(=O)=O)no1 (stereo unspecified) | -0.78%
C=CCN=C1NC(c2cccc(C(F)(F)F)c2)C(C(=O)OC)=C(C)N1C (stereo unspecified) | 1.38%
Cc1cc(C(=O)CSc2nc(N)cc(=O)[nH]2)c(C)n1-c1cccc(F)c1 | -3.64%
COc1ccc(C#CCNCc2ccc(OC)cc2OC)cc1 | -1.32%
CN(C)C(CNC(=O)c1cc2ccccc2o1)c1ccccc1 (stereo unspecified) | 0.25%
COC(=O)Cc1nnn2c1[C@H](C)[C@H](c1ccccc1Br)OCC2 | -0.72%
CCC(C(=O)NC(C)(C)C)n1c(-c2ccccc2)nc2ccccc21 (stereo unspecified) | 0.22%
O=C(Cn1c(-c2cncs2)nc2ccccc21)NC1CCCC1 | 0.16%
Cc1ccc(S(=O)(=O)NCC(=O)Nc2ccc3c(c2)OCCO3)cc1 | -3.96%
COc1ccccc1CCn1cnc(-c2ccccc2)c1C(C)C | -2.29%
CCc1c(-c2ccccc2OC)ncn1CCc1ccccc1OC | -2.96%
COc1ccc(CSc2nnc(SCC(=O)Nc3ccccc3C(F)(F)F)s2)cc1 | -0.44%
CC(/C=N/NC(=O)c1cc(-c2ccc3ccccc3c2)n[nH]1)=C\c1ccco1 | 20.6% (active)
Cc1nc2ccccc2n1C(=O)N1CCOCC1 | 1.42%
CN(C)c1ccc(NC(=O)c2ccncc2)c2ccccc12 | -2.36%
CN(CC(=O)Nc1ccc(Cl)cc1)C(=O)CNC(=O)c1ccc2ccccc2c1 | 12.3% (active)
COC(=O)[C@]12C[C@H](CC(=O)NCc3cccc4ccccc34)C(=O)N(CCc3ccc(OC)c(OC)c3)C1=C[C@H](C1CCCC1)O[C@@H]2C | -1.01%
CCc1nonc1NC(=O)c1oc2ccc(Cl)cc2c1C | 3.2%
COc1ccc(OCc2cc(C(=O)N3CCCC3)no2)c2ccccc12 | 7.54%
O=S(=O)(c1cccs1)N1CCCc2nc(-c3ccc(Br)cc3)ccc21 | -0.93%
CC(=O)c1cc(C#N)c(SCC(=O)C(C)(C)C)nc1C | 27.1% (active)

Compound | activation
CONc1nc2nonc2nc1NOC | -3.04%
Cc1cc(OC(=O)c2ccccc2Cl)ccc1N1C(=O)CCC1=O | 1.41%
CCOc1ccc(NC(=O)c2ccc(NC(=O)C3CCCO3)cc2)cc1 (stereo unspecified) | -1.61%
Cc1ccc2nc(-c3ccccc3)c(CC3CCCCC3)n2c1 | 15.8% (active)
Cc1cnc(NC(=O)c2ccc(Cl)nc2)s1 | 12.4% (active)
Cc1ccc(NC(=O)C(=O)NCC2CCN(C(=O)c3cccc([N+](=O)[O-])c3)CC2)cc1 | 1.22%
Cc1noc(C)c1NC(=O)Nc1ccc2c(c1)C(=O)N([C@H](C)CO)C[C@H](C)[C@H](CN(C)Cc1ccncc1)OCCCC[C@@H](C)O2 | 2.01%
Cc1noc(C)c1CCC(=O)N1CCCC(CO)(Cc2ccccc2)C1 (stereo unspecified) | 9.68%
Cc1noc(C)c1/C=N/Nc1ccc2ccccc2n1 | 12.8% (active)
CCOc1ncccc1C(=O)Nc1ccc2c(c1)OCCO2 | -3.84%
CN(C(=O)CSc1nnc(Nc2ccccc2)s1)C1CCS(=O)(=O)C1 (stereo unspecified) | 1.71%
COC(=O)c1ccc(COC(=O)C2CCN(S(=O)(=O)c3c(Cl)cccc3Cl)CC2)o1 | -1.37%
COC(=O)N/N=C/c1cn(CCCOc2ccc(C)cc2)c2ccccc12 | 15% (active)
Cc1nc2c(C(=O)NCc3cccs3)cnn2c(C)c1Cc1ccc(F)cc1 | -1.35%
Cn1c(SCc2c(F)cccc2Cl)nnc1-c1cnccn1 | 8.5%
CCOC(=O)c1ccc2c(c1)nc(C)n2CC | 12.8% (active)
O=C(N/N=C/c1sc(N2CCCCC2)nc1-c1cccs1)c1cccnc1 | 1.92%
CC(C)C(=O)Nc1oc(-c2ccccc2)cc1C#N | -0.28%
O=C(Nc1ccccc1)N1CCN(Cc2nc3ccccc3c(=O)[nH]2)CC1 | 3.62%
COc1ccc(C(=O)OCCN2CCN(C3CN(Cc4cn(Cc5ccccc5F)nn4)S(=O)(=O)C3)CC2)cc1OC (stereo unspecified) | -1.46%
Nc1ccc(-c2nnc(-c3ccccc3)o2)cc1 | 10.4% (active)
CN(C)S(=O)(=O)c1cccc(C(=O)N/N=C\c2ccco2)c1 | 3.58%
O=C(c1cc(-c2cccs2)on1)N1CCCCC1 | 10.8% (active)

Compound | activation
CC(=O)c1cccc(NC(=O)Nc2ccc(C)cc2)c1 | 11.1% (active)
CCOC(=O)[C@]12CCCC3=C1N(CCC3)C(=O)[C@@H](CC(=O)NCc1cccs1)C2 | 1.07%
C[C@@H]1CN([C@@H](C)CO)C(=O)c2c(c3ccccc3n2C)-c2ccccc2CO[C@H]1CN(C)C(=O)C1CC1 | 0.34%
CC(C)(C)c1ccc(S(=O)(=O)NCC2CCN(C(=O)C(=O)c3cc4ccccc4o3)CC2)cc1 | -2.12%
Cc1cc(Br)cn2c(Cc3ccccc3C(F)(F)F)c(-c3ccc(C#N)cc3)nc12 | -0.23%
COc1ccc(S(=O)(=O)N[C@@H]2C=C[C@@H](CC(=O)N3CCc4ccccc4C3)O[C@@H]2CO)cc1 | -1.55%
Cc1ccccc1NC(=O)C1CCN(c2ncccn2)CC1 | 2.53%
O=C1CC[C@@H](COc2ccc3[nH]cc(-c4ccccc4)c3c2-c2ccccc2)N1 | -0.08%
CC(C)(C)NC(=O)C(c1cccnc1)N(C(=O)c1cnco1)c1ccc(C(C)(C)C)cc1 (stereo unspecified) | -4.87%
Cc1ccc(-c2nnc(SCC(=O)Nc3ccc(Oc4ccccc4)cc3)n2Cc2ccco2)cc1 | -0.14%
COc1ccc(OC)c(CNC(=O)c2cc(=O)[nH]c3ccc(S(=O)(=O)N4CCCC4)cc23)c1 | 5.76%
COc1ccc(C(=O)COC(=O)C(O)c2ccccc2)c(OC)c1 (stereo unspecified) | 10.7% (active)
CCOC(=O)[C@]12CCCC3=C1N(CCC3)C(=O)[C@@H](CC(=O)N1CCSCC1)C2 | -0.16%
CC(=O)Nc1cccc(C(=O)OCC(=O)NCc2cc(C)c(O)c(C)c2)c1 | 3.44%
COc1ccccc1N1CCN(/N=C/c2ccc(O)cc2O)CC1 | 13% (active)
CC(C)(C)C1CCC(=NNC(=O)c2cc(-c3ccccc3)n[nH]2)CC1 (stereo unspecified) | 6.27%
c1csc(-c2nnc(COc3ncnc4sccc34)o2)c1 | 1.72%
O=C1C(C=NCC2CCCO2)=C(O)c2ccccc21 (stereo unspecified) | 13.2% (active)
COc1ccc(CN(C)Cc2nc3cc(OC)c(OC)cc3c(=O)[nH]2)c(OC)c1 | -1.81%
COc1cc(SC)ccc1C(=O)Nc1nc(C)cs1 | -15.3%
Cc1cc2nc3c(=O)[nH]c(=O)nc-3n(C[C@H](O)[C@H](O)[C@H](O)CO)c2cc1C | -2.63%
C[C@H](O)[C@@H]1CN2CCc3ccc(-c4ccc5c(c4)OCO5)cc3[C@@H]2C[C@@H]1N(C)C(=O)C1CCCCC1 | 5.63%
O=C(CSC(=S)N1CCCCC1)c1c(F)cccc1F | 16.9% (active)

Compound | activation
CCCCSc1nnc(-c2ccc(C)cc2)o1 | 8.59%
Cc1ccccc1Nc1nc(N)nc(CSc2ccccc2)n1 | 16.4% (active)
O=C(NCc1cccs1)C1CCCN(S(=O)(=O)c2ccc([N+](=O)[O-])cc2)C1 (stereo unspecified) | -1.45%
COc1ccc(-n2c(COc3ccc(C)cc3)nnc2SCC(=O)Nc2ccc(Oc3ccccc3)cc2)cc1 | 3.51%
CC(C)C(C#CC1CC1)N(Cc1ccc2c(c1)OCO2)C(N)=NC(=O)/C=C/c1cccc(C(F)(F)F)c1 (stereo unspecified) | 0.47%
O=C(CN(CC1CCCO1)C(=O)CNS(=O)(=O)c1ccc(F)cc1)NCc1ccco1 (stereo unspecified) | -0.11%
O=C(NCc1ccccc1Cl)c1ccc2c(=O)n(CC3CCCO3)c(=S)[nH]c2c1 (stereo unspecified) | 1.69%
CCCC1CCC2(CCCN2CCOC(=O)NCc2ccccc2)CC1 (stereo unspecified) | -0.9%
COc1ccccc1-c1ccc([C@@H]2C[C@H]3[C@H](CON3C)CN2S(=O)(=O)c2cc(Cl)cc(Cl)c2)cc1 | 4.17%
N=c1c2c3c(sc2nc2n1CCCCC2)CCCC3 | 2.26%
CCOC(=O)c1cccc(NC(=O)CN(C)S(=O)(=O)c2ccc(-c3cocn3)s2)c1 | 1.77%
CC(C)CNc1cccc2c1S(=O)(=O)N[C@H](CC(C)C)CO2 | 3.06%
COc1ccc(OC)c(NC(=O)C2CCCN2S(=O)(=O)c2ccc3c(c2)CC(C)N3C(C)=O)c1 (stereo unspecified) | -2.45%
Cc1ccc(Oc2nc3ccccc3n3c(C)nnc23)cc1 | 1.53%
COc1ccc(Cn2cc(CN3[C@@H](CC(C)C)COc4cc(Br)ccc4S3(=O)=O)nn2)cc1 | 2.35%
Nc1c(C(=O)Nc2ccc3c(c2)OCCO3)nnn1Cc1ccccc1 | 11.1% (active)
COc1ccc(C2COC(=O)C2=N)c(NC(=O)c2ccccc2)c1 (stereo unspecified) | 4.88%
Cc1ccc(-c2noc(CNC(=O)c3ccoc3C)n2)cc1 | -0.34%
Cc1occc1C(=O)Nc1cccc(Cn2cccn2)c1 | 0.48%
Cn1ncc(Br)c1C(=O)NC1CCCC1 | 2.19%
CC1CCN(C(=O)CCNC(=O)c2ccccc2)CC1 | 2.11%
CC(C)Cc1cc(C(=O)Nc2cc(Br)ccc2O)no1 | 6.04%
